Consider 24 compounds from PubChem BioAssay (Tox21).

Where “and” joins values, the source holds several entries; their conditions need not be identical. Identical values can stand only once. Records with an inconclusive call do not appear. Some compounds were tested as several samples or in several runs, with calls that do not always agree. Calls of active or inactive are those of the source. Calls come from the whole dose curve; as a rule, active = well fitted cell-killing curve with a large enough effect in the repeat runs; inconclusive = weak or mixed curves, or effect the other way; inactive = no such curve, though single readings can be large or run the other way.
% is set by controls: 0 for no effect and ±100 for the full control effect; potency is the fitted concentration of half-maximal effect.

This assay in a line: qHTS assay to identify small molecule antagonists of the thyroid receptor (TR) signaling pathway - cell viability counter screen (AID 743064). Note: nearly all actives have a fitted effect of over 50% in size. The following applies: GH3.TRE-Luc viability, CellTiter-Fluor, 24 h; series mostly up to 70.3 µM; activity change, negative = cytotoxic: at the top concentration. An outline of the steps:
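Viability of T3-stimulated (1 nM final) GH3.TRE-Luc cells is measured by CellTiter-Fluor fluorescence after 23.5 h compound exposure at 37 °C plus 30 min reagent incubation.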
As for `O=C1OC(=O)c2cc(-c3ccc4c(c3)C(=O)OC4=O)ccc21`, the “activity change, negative = cytotoxic” value is 9.12% (inactive).
With `CCOc1ccc([N+](=O)[O-])cc1`, the Potency is 31.1 µM (active).
`C=N[C@@H](C(=O)N[C@@H]1C(=O)N2[C@@H]1SC(C)(C)[C@@H]2C(=O)O)c1ccccc1`: the “activity change, negative = cytotoxic” value is 20.9% (inactive).
`CN(C)CCc1c[nH]c2ccc(Cn3cncn3)cc12`: the “activity change, negative = cytotoxic” value was 22% (inactive).
In the case of `FC(F)(F)COCC(F)(F)F`, the “activity change, negative = cytotoxic” value was 23.6% (inactive).
For the compound `CCCCCCCCCC[N+](C)(CCCCCCCCCC)CCC[Si](OC)(OC)OC`, the Potency was 21.7 µM (active).
As for `N[C@@H](Cc1ccc(O)c(O)c1)C(=O)O`, the “activity change, negative = cytotoxic” value is -8.9% (inactive).
On to `C[C@@H]1C[C@H]2[C@@H]3C[C@H](F)C4=CC(=O)C=C[C@]4(C)[C@@]3(Cl)[C@@H](O)C[C@]2(C)[C@H]1C(=O)COC(=O)C(C)(C)C`, for which the “activity change, negative = cytotoxic” value was -26.1% (inactive).
`CC(Cc1ccc(O)c(O)c1)C(C)Cc1ccc(O)c(O)c1` (centres undefined): the Potency was 13.7 µM (active).
`O=C1OC(O)C(C(Cl)Cl)=C1Cl` (centres undefined): the Potency is 31.6 µM (active).
On to `NC(N)=NCCCCN=C(N)N`, for which the “activity change, negative = cytotoxic” value was 13.2% (inactive).
On to `NC(=O)CC[C@@H]1NC(=O)[C@H](Cc2ccccc2)NC(=O)[C@H](Cc2ccc(O)cc2)NC(=O)[C@@H](N)CSSC[C@@H](C(=O)N2CCC[C@H]2C(=O)N[C@@H](CCCN=C(N)N)C(=O)NCC(N)=O)NC(=O)[C@H](CC(N)=O)NC1=O`, for which the Potency entry is “inactive”.
Regarding `Cc1c(N)nc([C@H](CC(N)=O)NC[C@H](N)C(N)=O)nc1C(=O)N[C@H](C(=O)N[C@H](C)[C@@H](O)[C@H](C)C(=O)N[C@H](C(=O)NCCc1nc(-c2nc(C(=O)NCCCCN=C(N)N)cs2)cs1)[C@@H](C)O)[C@@H](O[C@@H]1O[C@@H](CO)[C@@H](O)[C@H](O)[C@@H]1O[C@H]1O[C@H](CO)[C@@H](O)[C@H](OC(N)=O)[C@@H]1O)c1cnc[nH]1`, the Potency entry is “inactive and 4.22 µM (active)”.
`CC[C@@H](C(=O)[C@@H](C)[C@@H](O)[C@H](C)CCc1ccc(C)c(O)c1C(=O)O)[C@H]1O[C@](CC)([C@H]2CC[C@](O)(CC)[C@H](C)O2)C[C@@H]1C`: the Potency was 3.35 µM (active).
For `CCC(NC(C)C)C(O)c1ccc(O)c(O)c1` (centres undefined), the “activity change, negative = cytotoxic” value was 16.6% (inactive).
As for `CCCCCCOC(=O)c1cccnc1`, the “activity change, negative = cytotoxic” value is -0.482% (inactive).
As to `CC(C)C[C@H](NC(=O)[C@@H](COC(C)(C)C)NC(=O)[C@H](Cc1ccc(O)cc1)NC(=O)[C@H](CO)NC(=O)[C@H](Cc1c[nH]c2ccccc12)NC(=O)[C@H](Cc1cnc[nH]1)NC(=O)[C@@H]1CCC(=O)N1)C(=O)N[C@@H](CCCN=C(N)N)C(=O)N1CCC[C@H]1C(=O)NNC(N)=O`, the Potency entry was “inactive”.
As to `CC(=O)OCC1=C(C(=O)O)N2C(=O)[C@@H](NC(=O)Cc3ccccc3)[C@H]2SC1`, the “activity change, negative = cytotoxic” value is 20.9% (inactive).
Regarding `NS(=O)(=O)c1cc(Cl)c(Cl)c(S(N)(=O)=O)c1`, the “activity change, negative = cytotoxic” value is 17.5% [at 32.5 µM] (inactive).
Regarding `O=c1[nH]c(=O)n([C@H]2C[C@H](O)[C@@H](CO)O2)cc1/C=C/Br`, the “activity change, negative = cytotoxic” value is 29.6% (inactive).
Same read-out and setting: for `C[C@H]1O[C@@H](O[C@H]2CC[C@@]3(C)[C@H](CC[C@@H]4[C@@H]3C[C@@H](O)[C@]3(C)[C@@H](C5=CC(=O)OC5)CC[C@]43O)C2)C[C@H](O)[C@@H]1O[C@H]1C[C@H](O)[C@H](O[C@H]2C[C@H](O)[C@H](O[C@@H]3O[C@H](CO)[C@@H](O)[C@H](O)[C@H]3O)[C@@H](C)O2)[C@@H](C)O1` the value was 17.5% (inactive); for `Oc1ccc(Cl)c2c1CCC2`, -2.73% (inactive).
On to `N[C@H](CO)C(=O)O`, for which the “activity change, negative = cytotoxic” value is 13.4% (inactive).
`CC1(C)S[C@@H]2[C@H](NC(=O)[C@H](N)c3ccc(O)cc3)C(=O)N2[C@H]1C(=O)O`: the “activity change, negative = cytotoxic” value is 15.1% (inactive).
